This passage reports residual activity results from ChEMBL document CHEMBL2218924, “A broad activity screen in support of a chemogenomic map for kinase signalling research and drug discovery” (Biochem J, 2013).

Assay [1] deals with T1, Ephrin type-A receptor 3 (Homo sapiens) (UniProt P29320).
T1 sequence (whole entry): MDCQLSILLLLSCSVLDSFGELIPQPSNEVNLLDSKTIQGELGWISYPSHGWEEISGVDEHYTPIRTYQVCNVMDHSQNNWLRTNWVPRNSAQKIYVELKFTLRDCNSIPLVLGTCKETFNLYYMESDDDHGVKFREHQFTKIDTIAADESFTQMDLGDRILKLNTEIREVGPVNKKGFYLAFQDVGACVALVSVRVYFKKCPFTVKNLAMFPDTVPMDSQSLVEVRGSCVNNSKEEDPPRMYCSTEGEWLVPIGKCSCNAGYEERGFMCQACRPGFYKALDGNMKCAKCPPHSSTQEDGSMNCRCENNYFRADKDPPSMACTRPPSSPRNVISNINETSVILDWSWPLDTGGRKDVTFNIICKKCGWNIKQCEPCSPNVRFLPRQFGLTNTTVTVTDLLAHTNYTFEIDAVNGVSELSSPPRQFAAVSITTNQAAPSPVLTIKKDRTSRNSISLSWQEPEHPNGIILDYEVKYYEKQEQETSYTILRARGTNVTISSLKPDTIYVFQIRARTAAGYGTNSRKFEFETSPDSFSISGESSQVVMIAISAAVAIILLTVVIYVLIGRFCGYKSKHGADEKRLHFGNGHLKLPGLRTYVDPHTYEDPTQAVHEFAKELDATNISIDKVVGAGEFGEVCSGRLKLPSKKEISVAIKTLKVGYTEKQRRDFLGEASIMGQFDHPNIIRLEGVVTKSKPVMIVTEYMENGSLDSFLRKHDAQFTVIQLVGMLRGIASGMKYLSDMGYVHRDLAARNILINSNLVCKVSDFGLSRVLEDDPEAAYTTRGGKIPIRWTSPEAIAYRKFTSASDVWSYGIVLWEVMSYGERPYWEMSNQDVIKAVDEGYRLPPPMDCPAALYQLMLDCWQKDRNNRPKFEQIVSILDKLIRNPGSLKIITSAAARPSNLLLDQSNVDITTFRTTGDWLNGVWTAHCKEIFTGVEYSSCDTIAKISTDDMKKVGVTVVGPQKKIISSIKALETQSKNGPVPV
Particulars: at 10 µM; call rule not given here.

Assay [2] addresses Ephrin type-A receptor 4 (Homo sapiens) (UniProt P54764). Particulars: at 1 µM.
Assay [3] has the same target. Particulars: at 10 µM.
Assay [4] deals with Ephrin type-A receptor 5 (Homo sapiens) (UniProt P54756). Particulars: at 1 µM.
Assay [5] shares this target. Particulars: at 10 µM.
Assay [6] addresses Ephrin type-A receptor 7 (Homo sapiens) (UniProt Q15375). Particulars: at 1 µM.
Assay [7] has the same target. Particulars: at 10 µM.
In assay [8] the target is T2, Ephrin type-A receptor 8 (Homo sapiens) (UniProt P29322).
T2 sequence (whole entry): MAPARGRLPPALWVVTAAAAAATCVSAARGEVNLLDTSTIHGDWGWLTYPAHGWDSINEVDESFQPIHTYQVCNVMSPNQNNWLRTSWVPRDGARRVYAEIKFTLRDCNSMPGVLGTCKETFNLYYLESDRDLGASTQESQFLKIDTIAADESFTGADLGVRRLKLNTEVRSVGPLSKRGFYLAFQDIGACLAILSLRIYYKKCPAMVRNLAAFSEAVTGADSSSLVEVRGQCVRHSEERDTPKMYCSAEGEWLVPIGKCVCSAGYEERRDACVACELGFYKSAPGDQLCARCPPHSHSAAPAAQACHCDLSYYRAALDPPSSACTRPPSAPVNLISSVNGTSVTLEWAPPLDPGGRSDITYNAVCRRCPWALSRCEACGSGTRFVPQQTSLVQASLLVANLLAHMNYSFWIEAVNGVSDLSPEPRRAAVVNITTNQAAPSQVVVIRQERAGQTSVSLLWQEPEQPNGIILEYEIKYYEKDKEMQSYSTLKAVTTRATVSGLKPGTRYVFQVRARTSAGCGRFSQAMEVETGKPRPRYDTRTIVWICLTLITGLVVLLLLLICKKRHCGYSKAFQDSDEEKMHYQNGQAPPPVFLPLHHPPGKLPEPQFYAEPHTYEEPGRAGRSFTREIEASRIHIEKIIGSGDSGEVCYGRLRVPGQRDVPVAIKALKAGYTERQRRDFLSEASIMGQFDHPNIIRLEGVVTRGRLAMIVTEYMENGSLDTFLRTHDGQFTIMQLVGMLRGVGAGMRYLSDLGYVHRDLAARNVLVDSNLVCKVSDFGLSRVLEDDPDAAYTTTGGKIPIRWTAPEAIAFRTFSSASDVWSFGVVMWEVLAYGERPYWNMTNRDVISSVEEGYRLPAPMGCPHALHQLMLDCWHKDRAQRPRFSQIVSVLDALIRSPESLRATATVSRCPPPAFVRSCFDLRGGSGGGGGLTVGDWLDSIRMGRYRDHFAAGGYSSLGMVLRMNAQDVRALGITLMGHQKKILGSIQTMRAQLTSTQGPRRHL
Particulars: at 1 µM.

Assay [9] addresses T2, Ephrin type-A receptor 8 (Homo sapiens). Particulars: at 10 µM.
Assay [10] deals with T3, Ephrin type-B receptor 1 (Homo sapiens) (UniProt P54762).
T3 sequence (whole entry): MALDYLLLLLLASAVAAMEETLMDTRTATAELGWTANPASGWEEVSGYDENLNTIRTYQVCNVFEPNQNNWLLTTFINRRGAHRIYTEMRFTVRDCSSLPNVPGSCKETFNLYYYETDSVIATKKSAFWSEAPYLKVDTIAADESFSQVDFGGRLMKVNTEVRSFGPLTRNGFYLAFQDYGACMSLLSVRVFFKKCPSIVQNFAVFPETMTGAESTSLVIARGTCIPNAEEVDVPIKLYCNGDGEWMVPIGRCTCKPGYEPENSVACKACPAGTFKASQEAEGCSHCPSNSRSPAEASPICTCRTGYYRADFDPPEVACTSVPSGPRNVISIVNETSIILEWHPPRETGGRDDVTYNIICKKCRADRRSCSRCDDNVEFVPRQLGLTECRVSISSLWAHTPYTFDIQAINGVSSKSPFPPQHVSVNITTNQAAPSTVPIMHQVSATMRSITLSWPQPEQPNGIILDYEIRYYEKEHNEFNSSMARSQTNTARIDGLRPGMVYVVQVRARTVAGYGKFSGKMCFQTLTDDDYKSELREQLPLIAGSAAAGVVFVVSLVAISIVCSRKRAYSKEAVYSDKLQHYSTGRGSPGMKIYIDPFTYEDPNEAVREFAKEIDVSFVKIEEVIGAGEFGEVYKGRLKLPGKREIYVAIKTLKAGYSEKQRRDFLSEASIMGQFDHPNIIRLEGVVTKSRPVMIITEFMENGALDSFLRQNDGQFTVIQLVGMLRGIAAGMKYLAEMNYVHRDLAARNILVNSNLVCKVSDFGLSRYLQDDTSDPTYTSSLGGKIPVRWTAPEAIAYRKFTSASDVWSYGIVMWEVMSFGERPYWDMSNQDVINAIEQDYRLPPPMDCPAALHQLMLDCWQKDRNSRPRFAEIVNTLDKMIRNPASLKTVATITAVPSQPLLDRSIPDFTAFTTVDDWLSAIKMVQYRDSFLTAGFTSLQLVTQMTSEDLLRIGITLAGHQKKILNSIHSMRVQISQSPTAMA
Particulars: at 1 µM.

For assay [11], the target named is T3, Ephrin type-B receptor 1 (Homo sapiens). Particulars: at 10 µM.
Assay [12] deals with T4, Ephrin type-B receptor 3 (Homo sapiens) (UniProt P54753).
T4 sequence (whole entry): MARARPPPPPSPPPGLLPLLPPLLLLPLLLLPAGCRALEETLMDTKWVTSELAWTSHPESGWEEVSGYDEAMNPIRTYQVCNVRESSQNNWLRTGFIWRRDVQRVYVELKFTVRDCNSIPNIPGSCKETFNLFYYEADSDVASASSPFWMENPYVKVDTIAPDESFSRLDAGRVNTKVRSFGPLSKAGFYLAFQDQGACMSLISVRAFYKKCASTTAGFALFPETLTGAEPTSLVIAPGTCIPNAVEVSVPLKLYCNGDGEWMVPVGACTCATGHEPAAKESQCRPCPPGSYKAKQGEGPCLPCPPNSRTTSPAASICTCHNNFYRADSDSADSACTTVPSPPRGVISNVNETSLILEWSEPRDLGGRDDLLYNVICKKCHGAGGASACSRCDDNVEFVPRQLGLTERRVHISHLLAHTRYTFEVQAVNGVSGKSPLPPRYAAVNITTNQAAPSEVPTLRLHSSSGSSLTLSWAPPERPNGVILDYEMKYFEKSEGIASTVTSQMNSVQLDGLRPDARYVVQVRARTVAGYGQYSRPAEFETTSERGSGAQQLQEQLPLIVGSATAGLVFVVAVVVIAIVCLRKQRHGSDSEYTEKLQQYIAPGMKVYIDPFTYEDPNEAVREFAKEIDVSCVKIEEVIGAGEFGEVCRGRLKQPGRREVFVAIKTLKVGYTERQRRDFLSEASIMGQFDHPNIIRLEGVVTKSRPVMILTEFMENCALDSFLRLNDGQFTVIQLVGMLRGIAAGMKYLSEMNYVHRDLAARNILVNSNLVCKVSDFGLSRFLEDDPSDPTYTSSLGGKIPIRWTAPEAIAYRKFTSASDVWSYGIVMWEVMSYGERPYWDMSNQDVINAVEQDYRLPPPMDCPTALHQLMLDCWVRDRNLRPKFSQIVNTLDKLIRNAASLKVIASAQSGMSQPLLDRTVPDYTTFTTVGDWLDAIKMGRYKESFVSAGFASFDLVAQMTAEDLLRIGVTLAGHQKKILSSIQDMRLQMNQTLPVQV
Particulars: at 1 µM.

Assay [13] has as its target T4, Ephrin type-B receptor 3 (Homo sapiens). Particulars: at 10 µM.
Assay [14] has as its target T5, Ephrin type-B receptor 4 (Homo sapiens) (UniProt P54760).
T5 sequence (whole entry): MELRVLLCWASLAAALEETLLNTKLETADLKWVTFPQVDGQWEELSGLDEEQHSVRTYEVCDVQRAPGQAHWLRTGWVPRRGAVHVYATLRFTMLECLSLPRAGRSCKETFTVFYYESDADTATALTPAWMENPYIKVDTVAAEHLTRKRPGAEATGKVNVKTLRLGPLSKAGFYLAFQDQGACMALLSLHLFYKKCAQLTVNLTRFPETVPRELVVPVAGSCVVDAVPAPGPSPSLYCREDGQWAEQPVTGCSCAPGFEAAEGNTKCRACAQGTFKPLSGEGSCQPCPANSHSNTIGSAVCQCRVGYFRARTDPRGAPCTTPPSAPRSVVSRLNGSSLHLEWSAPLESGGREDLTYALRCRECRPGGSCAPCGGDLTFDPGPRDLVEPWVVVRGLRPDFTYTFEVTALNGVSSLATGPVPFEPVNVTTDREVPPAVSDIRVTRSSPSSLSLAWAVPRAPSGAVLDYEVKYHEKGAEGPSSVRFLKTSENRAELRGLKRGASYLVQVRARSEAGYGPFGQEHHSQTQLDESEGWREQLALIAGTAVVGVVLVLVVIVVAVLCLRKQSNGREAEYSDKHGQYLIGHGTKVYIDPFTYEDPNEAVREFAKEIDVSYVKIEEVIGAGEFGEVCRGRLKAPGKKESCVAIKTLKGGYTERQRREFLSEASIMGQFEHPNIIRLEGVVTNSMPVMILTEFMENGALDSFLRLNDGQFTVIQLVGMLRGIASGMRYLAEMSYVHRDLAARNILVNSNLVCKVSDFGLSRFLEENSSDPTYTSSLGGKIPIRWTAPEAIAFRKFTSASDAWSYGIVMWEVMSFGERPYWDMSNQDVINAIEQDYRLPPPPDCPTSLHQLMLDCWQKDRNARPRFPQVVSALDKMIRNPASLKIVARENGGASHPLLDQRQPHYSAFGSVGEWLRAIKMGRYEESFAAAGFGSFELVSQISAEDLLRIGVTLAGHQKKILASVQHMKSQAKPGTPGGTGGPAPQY
Particulars: at 1 µM.

The target in assay [15] is T5, Ephrin type-B receptor 4 (Homo sapiens). Particulars: at 10 µM.
The target of assay [16] is Receptor tyrosine-protein kinase erbB-4 (Homo sapiens) (UniProt Q15303). Particulars: at 1 µM.
Assay [17] has the same target. Particulars: at 10 µM.
For assay [18], the target named is Focal adhesion kinase 1 (Homo sapiens) (UniProt Q05397). Particulars: at 1 µM.

SMILES strings stand for the structures.

Ephrin type-A receptor 4 (Homo sapiens), sequence (P54764 whole entry): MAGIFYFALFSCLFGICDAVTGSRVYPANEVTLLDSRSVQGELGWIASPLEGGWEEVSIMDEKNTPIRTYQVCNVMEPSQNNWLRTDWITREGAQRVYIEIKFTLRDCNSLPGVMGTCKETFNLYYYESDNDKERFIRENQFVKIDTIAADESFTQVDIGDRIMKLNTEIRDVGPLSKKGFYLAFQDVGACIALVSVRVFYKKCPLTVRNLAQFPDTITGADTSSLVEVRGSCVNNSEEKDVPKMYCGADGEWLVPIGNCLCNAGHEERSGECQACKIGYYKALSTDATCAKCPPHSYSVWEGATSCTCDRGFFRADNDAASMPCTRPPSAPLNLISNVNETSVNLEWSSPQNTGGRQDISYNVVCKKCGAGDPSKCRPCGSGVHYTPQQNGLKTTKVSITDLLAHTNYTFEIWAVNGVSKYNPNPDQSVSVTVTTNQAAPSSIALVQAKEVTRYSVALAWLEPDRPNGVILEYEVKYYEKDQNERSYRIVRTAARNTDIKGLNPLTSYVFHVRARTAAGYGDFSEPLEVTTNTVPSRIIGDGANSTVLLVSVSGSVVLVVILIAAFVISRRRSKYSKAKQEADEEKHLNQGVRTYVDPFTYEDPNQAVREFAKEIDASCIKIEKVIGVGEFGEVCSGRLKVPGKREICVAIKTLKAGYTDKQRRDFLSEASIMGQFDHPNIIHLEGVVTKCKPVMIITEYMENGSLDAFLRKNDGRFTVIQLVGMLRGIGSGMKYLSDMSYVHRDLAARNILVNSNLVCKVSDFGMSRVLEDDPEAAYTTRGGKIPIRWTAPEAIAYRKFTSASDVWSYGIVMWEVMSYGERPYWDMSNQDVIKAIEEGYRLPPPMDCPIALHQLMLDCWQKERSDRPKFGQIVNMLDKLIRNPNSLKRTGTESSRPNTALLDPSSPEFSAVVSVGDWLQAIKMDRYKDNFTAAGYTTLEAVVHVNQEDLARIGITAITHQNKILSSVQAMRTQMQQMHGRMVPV
Receptor tyrosine-protein kinase erbB-4 (Homo sapiens), sequence (Q15303 whole entry): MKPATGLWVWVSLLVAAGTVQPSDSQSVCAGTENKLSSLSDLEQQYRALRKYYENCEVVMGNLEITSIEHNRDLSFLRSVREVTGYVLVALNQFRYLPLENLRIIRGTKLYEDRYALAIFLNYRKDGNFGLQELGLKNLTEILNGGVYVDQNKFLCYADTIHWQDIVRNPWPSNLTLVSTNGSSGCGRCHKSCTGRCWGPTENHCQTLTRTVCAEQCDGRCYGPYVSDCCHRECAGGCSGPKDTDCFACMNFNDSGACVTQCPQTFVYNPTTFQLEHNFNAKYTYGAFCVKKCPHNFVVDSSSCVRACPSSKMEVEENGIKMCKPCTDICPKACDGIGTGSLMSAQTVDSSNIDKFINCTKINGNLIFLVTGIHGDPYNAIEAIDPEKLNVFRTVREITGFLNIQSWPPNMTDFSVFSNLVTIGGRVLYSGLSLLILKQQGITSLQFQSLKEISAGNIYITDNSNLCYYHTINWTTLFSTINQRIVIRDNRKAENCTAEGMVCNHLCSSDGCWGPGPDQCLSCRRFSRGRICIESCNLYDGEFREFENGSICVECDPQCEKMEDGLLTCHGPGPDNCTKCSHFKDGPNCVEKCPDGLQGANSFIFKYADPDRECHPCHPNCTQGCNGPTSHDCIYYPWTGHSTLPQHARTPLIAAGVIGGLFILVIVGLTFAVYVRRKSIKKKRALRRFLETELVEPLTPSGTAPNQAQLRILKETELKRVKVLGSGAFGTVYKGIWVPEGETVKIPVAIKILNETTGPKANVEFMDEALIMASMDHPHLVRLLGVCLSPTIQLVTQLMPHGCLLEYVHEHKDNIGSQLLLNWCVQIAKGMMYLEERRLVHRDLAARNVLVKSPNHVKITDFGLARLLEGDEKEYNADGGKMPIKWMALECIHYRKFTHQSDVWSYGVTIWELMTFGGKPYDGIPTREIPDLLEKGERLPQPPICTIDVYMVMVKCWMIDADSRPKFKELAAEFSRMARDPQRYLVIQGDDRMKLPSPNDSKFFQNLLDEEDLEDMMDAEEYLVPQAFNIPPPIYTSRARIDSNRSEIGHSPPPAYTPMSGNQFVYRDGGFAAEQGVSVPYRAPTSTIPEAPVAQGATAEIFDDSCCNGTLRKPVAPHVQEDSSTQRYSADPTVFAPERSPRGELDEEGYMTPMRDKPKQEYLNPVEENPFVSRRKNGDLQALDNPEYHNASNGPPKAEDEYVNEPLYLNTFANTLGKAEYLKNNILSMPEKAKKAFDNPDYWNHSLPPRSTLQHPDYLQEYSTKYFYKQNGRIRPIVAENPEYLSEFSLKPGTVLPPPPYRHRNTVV
Ephrin type-A receptor 5 (Homo sapiens), sequence (P54756 whole entry): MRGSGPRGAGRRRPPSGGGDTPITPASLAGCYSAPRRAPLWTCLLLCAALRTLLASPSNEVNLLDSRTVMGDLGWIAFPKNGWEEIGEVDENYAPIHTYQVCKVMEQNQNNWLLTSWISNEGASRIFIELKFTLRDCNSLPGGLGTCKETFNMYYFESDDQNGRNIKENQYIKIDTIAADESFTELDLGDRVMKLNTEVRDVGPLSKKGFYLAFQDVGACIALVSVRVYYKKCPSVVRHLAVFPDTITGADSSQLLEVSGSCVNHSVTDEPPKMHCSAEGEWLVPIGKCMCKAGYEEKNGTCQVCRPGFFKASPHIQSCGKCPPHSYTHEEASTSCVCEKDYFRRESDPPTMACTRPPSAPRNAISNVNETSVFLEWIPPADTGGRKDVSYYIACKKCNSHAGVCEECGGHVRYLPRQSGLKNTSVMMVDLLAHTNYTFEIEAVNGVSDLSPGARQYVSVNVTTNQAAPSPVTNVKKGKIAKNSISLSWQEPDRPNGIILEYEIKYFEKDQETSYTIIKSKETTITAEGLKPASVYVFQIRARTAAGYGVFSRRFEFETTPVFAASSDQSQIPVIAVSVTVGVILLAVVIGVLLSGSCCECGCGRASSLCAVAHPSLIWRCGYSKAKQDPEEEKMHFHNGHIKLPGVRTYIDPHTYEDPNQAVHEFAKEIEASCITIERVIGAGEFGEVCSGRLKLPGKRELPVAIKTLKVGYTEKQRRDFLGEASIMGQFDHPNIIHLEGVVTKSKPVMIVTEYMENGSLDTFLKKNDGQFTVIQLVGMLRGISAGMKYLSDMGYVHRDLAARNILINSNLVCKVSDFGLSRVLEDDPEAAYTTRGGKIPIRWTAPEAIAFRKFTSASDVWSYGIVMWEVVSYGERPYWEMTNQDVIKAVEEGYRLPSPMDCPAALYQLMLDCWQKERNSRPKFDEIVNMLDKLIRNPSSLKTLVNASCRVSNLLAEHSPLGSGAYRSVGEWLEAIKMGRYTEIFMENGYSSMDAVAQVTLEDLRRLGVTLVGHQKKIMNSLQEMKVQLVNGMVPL
Ephrin type-A receptor 7 (Homo sapiens), sequence (Q15375 28-998 limits assumed): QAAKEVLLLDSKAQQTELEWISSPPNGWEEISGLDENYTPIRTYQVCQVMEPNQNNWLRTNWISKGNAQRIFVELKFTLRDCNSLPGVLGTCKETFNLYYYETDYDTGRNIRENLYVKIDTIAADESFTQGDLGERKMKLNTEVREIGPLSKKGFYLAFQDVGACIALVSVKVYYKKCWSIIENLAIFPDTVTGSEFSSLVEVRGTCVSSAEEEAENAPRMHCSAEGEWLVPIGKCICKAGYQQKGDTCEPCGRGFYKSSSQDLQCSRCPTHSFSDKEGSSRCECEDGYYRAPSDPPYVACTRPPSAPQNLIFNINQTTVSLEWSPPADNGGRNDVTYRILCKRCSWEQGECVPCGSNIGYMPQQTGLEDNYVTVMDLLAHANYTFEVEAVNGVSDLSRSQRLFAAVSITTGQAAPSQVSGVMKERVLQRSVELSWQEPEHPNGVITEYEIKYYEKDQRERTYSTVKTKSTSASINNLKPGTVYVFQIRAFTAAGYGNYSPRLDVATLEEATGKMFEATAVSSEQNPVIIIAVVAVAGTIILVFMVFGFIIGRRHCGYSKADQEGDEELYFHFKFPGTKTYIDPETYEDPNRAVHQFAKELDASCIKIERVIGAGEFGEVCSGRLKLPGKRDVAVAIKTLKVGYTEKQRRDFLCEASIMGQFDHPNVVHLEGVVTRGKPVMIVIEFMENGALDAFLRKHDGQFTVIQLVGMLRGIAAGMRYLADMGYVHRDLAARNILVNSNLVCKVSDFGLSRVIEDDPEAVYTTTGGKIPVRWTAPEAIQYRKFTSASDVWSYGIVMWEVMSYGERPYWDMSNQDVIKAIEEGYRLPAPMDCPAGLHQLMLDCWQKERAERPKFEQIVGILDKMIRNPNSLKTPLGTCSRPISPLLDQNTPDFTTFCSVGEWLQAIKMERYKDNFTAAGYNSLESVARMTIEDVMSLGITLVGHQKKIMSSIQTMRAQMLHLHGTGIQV

For the compound `O=c1c2ccccc2[nH]c(=S)n1CCN1CCC(=C(c2ccc(F)cc2)c2ccc(F)cc2)CC1`, the residual activity in assay [1] amounted to 96%; in [2] it was 112%; in assay [3], 100%; in assay [4], 110%; in assay [5] it was 92%; in assay [6], 106%. The residual activity is 92% in [7]; 115% in assay [8]; 111% in assay [9]; 90% in [10]; 90% in assay [11]; 112% (inactive) in assay [12]. The residual activity in assay [13] was 107%; in assay [14], 99%; in assay [15], 121%; in [16], 102%; in [17], 66%; in assay [18] it was 135%.
